# Assay results as given in publication PMC5540273 (PLoS ONE, 2017).
# How the values were obtained:
# Details in all cases: concentration: 1 μM, replicates: in singlicate; n = 1
# [1] = tested on: RIOK1
# [2] = tested on: RIOK2
# [3] = tested on: RIOK3
# [4] = tested on: RIPK1
# [5] = tested on: RIPK2
# [6] = tested on: RIPK4
# [7] = tested on: RIPK5
# [8] = tested on: ROCK1
# [9] = tested on: ROCK2
# [10] = tested on: ROS1
# [11] = tested on: RPS6KA4(Kin.Dom.1-N-terminal)
# [12] = tested on: RPS6KA4(Kin.Dom.2-C-terminal)
# [13] = tested on: RPS6KA5(Kin.Dom.1-N-terminal)
# [14] = tested on: RPS6KA5(Kin.Dom.2-C-terminal)
# [15] = tested on: T1, RSK1(Kin.Dom.1-N-terminal)
# T1 construct: gene RPS6KA1
# [16] = tested on: T2, RSK1(Kin.Dom.2-C-terminal)
# T2 construct: gene RPS6KA1
# [17] = tested on: T3, RSK2(Kin.Dom.1-N-terminal)
# T3 construct: gene RPS6KA3
# [18] = tested on: T4, RSK2(Kin.Dom.2-C-terminal)
# T4 construct: gene RPS6KA3
# [19] = tested on: T5, RSK3(Kin.Dom.1-N-terminal)
# T5 construct: gene RPS6KA2
# [20] = tested on: T6, RSK3(Kin.Dom.2-C-terminal)
# T6 construct: gene RPS6KA2
# 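Note: KINOMEscan kinase panel screen.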
SMILES,%Inh [1],%Inh [2],%Inh [3],%Inh [4],%Inh [5],%Inh [6],%Inh [7],%Inh [8],%Inh [9],%Inh [10],%Inh [11],%Inh [12],%Inh [13],%Inh [14],%Inh [15],%Inh [16],%Inh [17],%Inh [18],%Inh [19],%Inh [20]
Cl.Cl.NC(CNC(=O)c1cc(Br)c(-c2ccnc3[nH]ccc23)s1)c1ccccc1 (stereo not drawn) [GSK1322949],100%,88%,98%,21%,0%,34%,18%,99.6%,99.9%,51%,37%,62%,37%,33%,10%,26%,37%,22%,14%,14%
CC(=O)Nc1cn2nc(Oc3cccc(NC(=O)c4cccc(C(F)(F)F)c4)c3)ccc2n1,0%,0%,39%,0%,67%,0%,0%,0%,0%,0%,47%,0%,0%,6%,0%,0%,0%,30%,0%,5%
CN(C)CCNS(=O)(=O)c1ccc(-c2ccnc3[nH]ccc23)cc1 [GSK977620],78%,78%,64%,0%,0%,3%,0%,99.6%,98.3%,48%,30%,73%,44%,68%,30%,31%,60%,9%,32%,21%
O=C(Nc1c(F)cccc1F)c1cc(C(=O)c2ccccc2F)c[nH]1 [GSK1326180],11%,4%,6%,0%,0%,0%,0%,0%,9%,0%,8%,0%,4%,0%,5%,0%,1%,24%,0%,10%
N#CC1(c2cccc(C(=O)Nc3cccc(Oc4ccc5nc(NC(=O)C6CC6)sc5n4)c3)c2)CC1,0%,0%,0%,15%,55%,0%,0%,0%,0%,1%,0%,2%,0%,0%,0%,25%,15%,1%,25%,21%
CCOc1nccc(-c2c(-c3ccc(F)cc3)ncn2C2CCNCC2)n1 [SB-249175],44%,24%,42%,23%,31%,53%,8%,53%,19%,11%,8%,32%,100%,0%,16%,20%,52%,39%,17%,20%
O=C(O)C(F)(F)F.O=c1[nH]ccc2nc(N[C@@H]3CCNC3)nc(Nc3cc(Cl)cc(Cl)c3)c12 [GSK2188764],97.4%,29%,100%,16%,30%,44%,10%,99.5%,99.7%,0%,94.6%,99.9%,65%,86%,96.7%,64%,98.3%,30%,94.8%,55%
Cc1ccc(NC(=O)c2cccc(N3CCCCC3)c2)cc1-c1ccc(C(=O)NCC2CC2)cc1 [GSK1917008],34%,15%,0%,13%,6%,29%,0%,2%,0%,6%,28%,0%,33%,8%,18%,1%,15%,21%,12%,5%
COc1cc(Nc2ccnc3cc(-c4ccncc4)ccc23)cc(OC)c1OC.Cl [GW494610],39%,11%,0%,0%,83%,0%,0%,31%,14%,16%,8%,0%,22%,0%,0%,0%,5%,20%,1%,0%
COC(=O)Nc1nc2ccc(Oc3ccc(CC(=O)Nc4cc(C(F)(F)F)ccc4F)cc3)cc2[nH]1 [GW680903],0%,0%,8%,84%,48%,8%,0%,31%,12%,0%,0%,0%,1%,0%,65%,4%,0%,5%,4%,0%
Cc1cc(-c2ccnc(Nc3cccc(C#N)c3)n2)cc(C)c1O [GSK1440913],100%,91.7%,97.9%,53%,28%,37%,8%,0%,0%,64%,0%,0%,0%,0%,12%,17%,5%,0%,26%,21%
COc1cccc(CC(=O)N2CCc3cc(-c4cn(C)c5ncnc(N)c45)ccc32)c1 [GSK2608899],20%,20%,17%,100%,35%,0%,58%,23%,5%,9%,28%,0%,1%,11%,21%,27%,16%,17%,22%,20%
COc1ccc(NC(=O)c2ccoc2)cc1-c1ccc(C(=O)NCC2CC2)cc1 [GW810437],8%,1%,5%,0%,4%,34%,14%,36%,0%,0%,18%,0%,4%,8%,0%,21%,22%,0%,0%,27%
Cc1ccc(O)cc1Nc1ccnc2ccc(C(C)(C)C)cc12 [GW856805],15%,0%,11%,16%,79%,41%,22%,51%,39%,28%,4%,9%,2%,8%,30%,0%,39%,32%,16%,0%
Cc1ccc(-c2ccc3occ(-c4ccc(S(C)=O)cc4)c3c2)nn1 (stereo not drawn),0%,10%,0%,0%,0%,0%,0%,6%,0%,0%,1%,0%,22%,0%,0%,0%,0%,9%,0%,0%
Cc1ccc(O)cc1Nc1ccnc2cc(-c3ccc(CN4CCCCC4)o3)ccc12 [GW557777],16%,0%,21%,12%,91%,4%,12%,0%,0%,11%,0%,9%,0%,10%,0%,90.7%,0%,40%,1%,29%
Fc1cc(Cl)ccc1Nc1ccnc2cc(-c3ccc(CN4CCSCC4)o3)ccc12 [GW560106],9%,0%,0%,0%,94.7%,0%,0%,29%,32%,20%,18%,0%,23%,0%,0%,25%,0%,48%,0%,6%
CNc1nccc(-c2ccc3c(N)n[nH]c3c2)n1 [GSK2206003],98.2%,85%,82%,8%,0%,41%,0%,52%,62%,22%,3%,91.8%,19%,63%,22%,22%,38%,0%,14%,5%
Cc1cc(-c2c(-c3ccc(F)cc3)ncn2CCCN2CCOCC2)nc(N)n1 [SB-222517],10%,0%,11%,0%,0%,14%,11%,29%,0%,19%,18%,0%,23%,4%,30%,49%,34%,0%,9%,21%
CC(C)NCC(Cc1ccccc1)NC(=O)c1cc(Br)c(-c2ccnc3[nH]ccc23)s1.Cl.Cl (stereo not drawn) [GSK1383281],72%,84%,60%,0%,0%,15%,9%,99.6%,99.6%,46%,76%,0%,48%,22%,50%,0%,25%,0%,16%,6%
COc1cccc(NC(=O)NCCNc2ccnc(Nc3ccc(F)cc3)n2)c1 [GSK1379879],31%,0%,13%,13%,0%,23%,0%,6%,15%,0%,0%,0%,0%,34%,18%,0%,3%,0%,3%,0%
